Unmarked numbers belong to inactive results. For some of these results: Results with a measured potency or affinity are listed apart. Calls of active or inactive are those of the source. Unless noted, the rule behind the calls is not given here.

Experiment [1] is described as follows: antimalarial activity against Dd2 strain (AID 2302;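 active = growth inhibition above 50% at the single 2 µM test dose, taken to imply half-maximal potency below 2 µM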;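 note: 0% = DMSO untreated growth and 100% = chloroquine plus artemisinin killed control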). Conditions: P. falciparum Dd2 in RBCs, LDH growth readout, 72 h; at 2 µM; hits give high values.
Experiment [2] in a line: human hepatoma cell viability loss – ATP luminescence, cytotoxicity control for P. falciparum antimalarial project, primary screen (AID 2303;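 active = inhibition above 50%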;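 note: 0% = DMSO wells and 100% = digitonin-killed cells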). Conditions: HepG2 viability, 24-48 h, at 10 µM, hits give high values.
The target in experiment [3] is L-lactate dehydrogenase (Plasmodium falciparum (isolate CDC / Honduras)) (UniProt Q27743). Put plainly: PfLDH activity inhibition – cell lysate, 3D7 strain, counter-screen for P. falciparum growth inhibition project (AID 2304).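 Note: 0% = vehicle and 100% = reference inhibitor.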 Conditions: P. falciparum 3D7 crude extract, LDH APAD/NBT absorbance; at 2 µM; hits give high values.
The nature of experiment [4]: inhibition of 3D7 malaria parasite growth – strain 3D7 (AID 2306).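 Note: 0% = DMSO wells and 100% = chloroquine plus artemisinin control wells.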 Conditions: P. falciparum 3D7 erythrocytic growth, LDH absorbance, 72 h; at 2 µM; hits give high values.
Experiment [5] has as its target Calcium-dependent protein kinase 1 (Plasmodium falciparum (isolate 3D7)) (UniProt P62344). Put plainly: PfCDPK1 kinase inhibitors, biochemical, TCAMS library (AID 1159585; cut-off not given, nearly all actives have IC50 up to about 0.98 µM;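 note: inhibitors leave more ATP so luminescence rises with inhibition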). Particulars: recombinant PfCDPK1, Kinase-Glo ATP depletion luminescence.
The target of experiment [6] is Plasmodium falciparum protein kinase 6 (PK6, PF3D7_1337100) (UniProt Q8IDW1). Put plainly: PfPK6 kinase inhibitors, biochemical, TCAMS library (AID 1159586). Particulars: recombinant PfPK6, Kinase-Glo ATP depletion luminescence.
Experiment [7] concerns the target Protein kinase 7 (PK7), Plasmodium falciparum 3D7 (PF3D7_0213400) (UniProt Q7YTF7). As to the kind of experiment: inhibition of Plasmodium PK7 catalytic activity – biochemical, TCAMS antimalarial set, Kinase-Glo luminescence (AID 1159587). Conditions: recombinant PfPK7, Kinase-Glo ATP depletion luminescence.
The target in experiment [8] is Calcium-dependent protein kinase 4 (Plasmodium falciparum (isolate 3D7)) (UniProt Q8IBS5). As to the kind of experiment: PfCDPK4 kinase inhibitors, biochemical, TCAMS library (AID 1159588; cut-off not given, nearly all actives have IC50 up to about 0.91 µM). Particulars: recombinant PfCDPK4, Kinase-Glo ATP depletion luminescence.
Sequence of Calcium-dependent protein kinase 4 (Plasmodium falciparum (isolate 3D7)) (Q8IBS5 whole entry, looked up): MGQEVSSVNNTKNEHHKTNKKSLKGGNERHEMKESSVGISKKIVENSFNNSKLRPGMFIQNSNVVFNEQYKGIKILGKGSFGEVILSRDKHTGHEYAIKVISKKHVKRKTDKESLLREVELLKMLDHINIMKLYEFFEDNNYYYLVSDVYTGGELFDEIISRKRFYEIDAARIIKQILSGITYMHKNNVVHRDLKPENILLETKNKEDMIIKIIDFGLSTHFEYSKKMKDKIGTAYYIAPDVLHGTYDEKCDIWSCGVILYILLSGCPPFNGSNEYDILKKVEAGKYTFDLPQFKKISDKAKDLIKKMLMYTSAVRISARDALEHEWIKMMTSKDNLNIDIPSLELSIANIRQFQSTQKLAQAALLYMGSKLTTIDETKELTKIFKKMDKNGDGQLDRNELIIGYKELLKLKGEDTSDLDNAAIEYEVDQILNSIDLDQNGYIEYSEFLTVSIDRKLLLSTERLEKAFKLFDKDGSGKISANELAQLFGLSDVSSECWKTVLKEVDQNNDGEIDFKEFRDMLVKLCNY

Sequence of Protein kinase 7 (PK7), Plasmodium falciparum 3D7 (PF3D7_0213400) (Q7YTF7 1-343): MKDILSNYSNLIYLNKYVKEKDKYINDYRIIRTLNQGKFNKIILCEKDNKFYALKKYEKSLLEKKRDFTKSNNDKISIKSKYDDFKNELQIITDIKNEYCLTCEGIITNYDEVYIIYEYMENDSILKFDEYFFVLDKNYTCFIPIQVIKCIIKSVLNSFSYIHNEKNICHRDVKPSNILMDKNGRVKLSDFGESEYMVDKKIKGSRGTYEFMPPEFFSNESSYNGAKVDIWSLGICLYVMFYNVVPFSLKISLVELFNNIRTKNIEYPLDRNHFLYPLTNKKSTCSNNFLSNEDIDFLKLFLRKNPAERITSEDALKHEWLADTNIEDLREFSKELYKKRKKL
Sequence of Calcium-dependent protein kinase 1 (Plasmodium falciparum (isolate 3D7)) (P62344 whole entry, looked up): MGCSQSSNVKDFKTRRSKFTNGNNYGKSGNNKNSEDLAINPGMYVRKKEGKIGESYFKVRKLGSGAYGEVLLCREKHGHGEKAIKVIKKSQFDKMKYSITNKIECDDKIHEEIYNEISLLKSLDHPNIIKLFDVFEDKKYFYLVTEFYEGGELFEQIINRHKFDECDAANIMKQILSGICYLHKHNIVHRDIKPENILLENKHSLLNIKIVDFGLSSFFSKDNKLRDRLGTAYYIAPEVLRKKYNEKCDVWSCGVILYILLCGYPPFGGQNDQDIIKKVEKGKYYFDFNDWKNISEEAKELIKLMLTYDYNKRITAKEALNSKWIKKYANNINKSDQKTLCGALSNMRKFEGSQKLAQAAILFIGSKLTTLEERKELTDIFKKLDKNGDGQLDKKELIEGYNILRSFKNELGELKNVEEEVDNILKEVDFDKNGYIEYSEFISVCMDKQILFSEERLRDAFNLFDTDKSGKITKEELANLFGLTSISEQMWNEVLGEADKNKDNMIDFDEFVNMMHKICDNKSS
Sequence of Plasmodium falciparum protein kinase 6 (PK6, PF3D7_1337100) (Q8IDW1 1-305): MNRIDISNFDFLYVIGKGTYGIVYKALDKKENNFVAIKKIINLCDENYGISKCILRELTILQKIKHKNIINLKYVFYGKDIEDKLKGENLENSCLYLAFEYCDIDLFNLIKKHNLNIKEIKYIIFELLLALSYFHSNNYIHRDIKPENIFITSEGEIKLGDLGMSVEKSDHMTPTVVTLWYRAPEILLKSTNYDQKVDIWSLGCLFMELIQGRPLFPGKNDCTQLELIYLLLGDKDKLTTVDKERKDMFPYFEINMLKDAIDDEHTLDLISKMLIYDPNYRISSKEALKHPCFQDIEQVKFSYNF
Sequence of L-lactate dehydrogenase (Plasmodium falciparum (isolate CDC / Honduras)) (Q27743 whole entry, looked up): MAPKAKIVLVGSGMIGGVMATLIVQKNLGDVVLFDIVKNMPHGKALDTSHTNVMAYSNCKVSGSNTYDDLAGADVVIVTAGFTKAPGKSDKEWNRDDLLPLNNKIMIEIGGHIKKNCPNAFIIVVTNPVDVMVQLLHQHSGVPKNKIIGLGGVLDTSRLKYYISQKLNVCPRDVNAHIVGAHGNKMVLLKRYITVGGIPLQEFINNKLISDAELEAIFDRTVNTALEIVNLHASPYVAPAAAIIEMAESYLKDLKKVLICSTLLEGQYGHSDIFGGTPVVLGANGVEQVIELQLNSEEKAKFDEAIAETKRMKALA

For `COc1ccc2ncc(F)c(CCN3CC[C@@H](CNCc4cc5c(cn4)OCS5)C3)c2n1`, the growth inhibition in experiment [1] is 29%; in experiment [4] it was 98% (active). Moreover, the inhibition in experiment [2] is 3%; in experiment [3], 0%. The outcome in experiment [5], in experiment [6], in experiment [7] and in experiment [8] was inactive.
Regarding `NC1=NC2(CCCC2)N(c2ccc(Cl)cc2)C(N)=N1`, the values for the growth inhibition in experiment [1] and in experiment [4] were -1% and 97% (active), respectively. The inhibition in experiment [2] was -8%; in experiment [3], -6%. Moreover, the result in experiment [5], in experiment [6], in experiment [7] and in experiment [8] was inactive.
`CCCN1CCc2c(sc3nc(SCC(=O)Nc4ccc(C)cc4)n(-c4ccc(C)cc4)c(=O)c23)C1`: the growth inhibition is 71% (active) in experiment [1] and 92% (active) in experiment [4]. The results for the inhibition in experiment [2] and in experiment [3] were 0% and -5%, respectively. The outcome in experiment [5], in experiment [6], in experiment [7] and in experiment [8] was inactive.
Take `CCc1cc2c3c(N)nc(N)nc3ccc2n1C(CC)CC`: the growth inhibition in experiment [1] was 12%; in experiment [4] it was 96% (active). Also, the results for the inhibition in experiment [2] and in experiment [3] were 71% (active) and 5%, respectively. Moreover, the outcome in experiment [5], in experiment [6], in experiment [7] and in experiment [8] was inactive.
Take `Nc1c2c(nc3ccc(NC(=O)Cc4ccccc4)cc13)CCCC2`: the growth inhibition in experiment [1] is -2%; in experiment [4], 101% (active). Besides, the inhibition is 9% in experiment [2] and 6% in experiment [3]. Besides, the result in experiment [5], in experiment [6], in experiment [7] and in experiment [8] was inactive.
For the compound `O=C(Nc1cccc(C2=NCCCN2)c1)Nc1cccc(C2=NCCCN2)c1`, the growth inhibition in experiment [1] is 70% (active); in experiment [4] it was 81% (active). Further, the inhibition in experiment [2] was 5%; in experiment [3], -6%. Moreover, the outcome in experiment [5], in experiment [6], in experiment [7] and in experiment [8] was inactive.
Consider `Cc1cc(Nc2ncc3c(n2)N(C2CCC2)CC3)ccc1N1CCN(C)CC1`, for which the results for the growth inhibition in experiment [1] and in experiment [4] were 100% (active) and 101% (active), respectively. Also, the inhibition was 27% in experiment [2] and -2% in experiment [3]. The outcome in experiment [5], in experiment [6], in experiment [7] and in experiment [8] was inactive.
Turning to `Cc1nc(C(C)Nc2nncc(-c3ccc(Cl)cc3)n2)cs1` (stereo not given), the growth inhibition in experiment [1] was 55% (active); in experiment [4] it was 91% (active). Further, the figures for the inhibition in experiment [2] and in experiment [3] were -15% and -2%, respectively. Further, the result in experiment [5], in experiment [6], in experiment [7] and in experiment [8] was inactive.
As to `NC1=NC2(CCCCC2)N(OCCCCCCCCNc2nc(N)nc(N)n2)C(N)=N1`, the growth inhibition in experiment [1] is 99% (active); in experiment [4], 96% (active). Besides, the inhibition in experiment [2] is 44%; in experiment [3], -5%. The result in experiment [5], in experiment [6], in experiment [7] and in experiment [8] was inactive.
Turning to `CC(C)c1ncc(-c2ccncc2)c(C2CCC(CNC(=O)c3cccnc3)CC2)n1` (stereo not given), the growth inhibition was 88% (active) in experiment [1] and 89% (active) in experiment [4]. The inhibition in experiment [2] is -14%; in experiment [3], 1%. Also, the result in experiment [5], in experiment [6], in experiment [7] and in experiment [8] was inactive.
Take `Cc1n[nH]c(C)c1C1CCN(CC2CCC(NC(=O)/C=C/c3ccc(Cl)c(Cl)c3)CC2)CC1` (stereo not given): the growth inhibition was 53% (active) in experiment [1] and 101% (active) in experiment [4]. Further, the figures for the inhibition in experiment [2] and in experiment [3] were 15% and 3%, respectively. Besides, the outcome in experiment [5], in experiment [6], in experiment [7] and in experiment [8] was inactive.
Consider `CC(C)c1ccc(OCCCON2C(N)=NC(N)=NC2(C)C)cc1`, for which the results for the growth inhibition in experiment [1] and in experiment [4] were 97% (active) and 93% (active), respectively. Besides, the inhibition in experiment [2] is 69% (active); in experiment [3] it was 0%. The outcome in experiment [5], in experiment [6], in experiment [7] and in experiment [8] was inactive.
Regarding `COc1ccc(CNCc2ccc(-c3ccc(-c4nc5c(C)cccc5[nH]4)s3)cc2)cc1`, the growth inhibition is 89% (active) in experiment [1] and 100% (active) in experiment [4]. Further, the figures for the inhibition in experiment [2] and in experiment [3] were 54% (active) and 3%, respectively. The outcome in experiment [5], in experiment [6], in experiment [7] and in experiment [8] was inactive.
Regarding `CN1CC[C@@H](Oc2cc(NC(=O)Nc3ccccc3Br)ccc2Cl)C1`, the growth inhibition in experiment [1] was 6%; in experiment [4] it was 100% (active). The values for the inhibition in experiment [2] and in experiment [3] were 26% and 0%, respectively. Moreover, the result in experiment [5], in experiment [6], in experiment [7] and in experiment [8] was inactive.
`COc1cccc(C(=O)OC2=C3CCC(=O)C3(C)CCC2=O)c1` (stereo not given): the growth inhibition is 9% in experiment [1] and 93% (active) in experiment [4]. Moreover, the inhibition is 37% in experiment [2] and 2% in experiment [3]. Further, the result in experiment [5], in experiment [6], in experiment [7] and in experiment [8] was inactive.
`O=C(Nc1cccc(-c2csc(-c3nc4ccccc4[nH]3)c2)c1)c1cccnc1`: the growth inhibition is 45% in experiment [1] and 98% (active) in experiment [4]. The values for the inhibition in experiment [2] and in experiment [3] were 18% and -5%, respectively. Besides, the result in experiment [5], in experiment [6], in experiment [7] and in experiment [8] was inactive.
Take `O=S(=O)(c1ccccc1OC(F)(F)F)C1C[C@H]2CC[C@@H](C1)N2S(=O)(=O)c1cccc(C(F)(F)F)c1` (stereo not given in full): the growth inhibition in experiment [1] and in experiment [4] was 99% (active) in each case. Further, the results for the inhibition in experiment [2] and in experiment [3] were 5% and 2%, respectively. Moreover, the result in experiment [5], in experiment [6], in experiment [7] and in experiment [8] was inactive.
Take `COc1nc2c(N3CCN(CCNCc4ccc5c(n4)NC(=O)CO5)CC3)ccnc2cc1F`: the growth inhibition in experiment [1] was 9%; in experiment [4], 101% (active). Also, the inhibition in experiment [2] was 18%; in experiment [3], -2%. In addition, the result in experiment [5], in experiment [6], in experiment [7] and in experiment [8] was inactive.
`COc1ccc2nccc([C@@H](O)CN3CCC(NC(=O)Cc4cccc5c(Br)cccc45)CC3)c2c1`: the results for the growth inhibition in experiment [1] and in experiment [4] were 34% and 99% (active), respectively. In addition, the results for the inhibition in experiment [2] and in experiment [3] were 15% and -3%, respectively. Besides, the outcome in experiment [5], in experiment [6], in experiment [7] and in experiment [8] was inactive.
As to `Cc1c(Cl)ccc2c(C(=O)Nc3ccncc3)cc(-c3cccnc3)nc12`, the growth inhibition in experiment [1] was 83% (active); in experiment [4], 99% (active). Also, the inhibition in experiment [2] was 16%; in experiment [3], -3%. Further, the outcome in experiment [5], in experiment [6], in experiment [7] and in experiment [8] was inactive.

Values taken from PubChem BioAssay.
